The nature of experiment [1]: qHTS profiling for inhibitors of Plasmodium falciparum (3D7) proliferation (AID 743322).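 Note: infected erythrocytes exposed to compound for 72 h before lysis; 100% = DMSO vehicle wells and 0% = 0.29 µM artemisinin.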 The conditions noted are these: P. falciparum 3D7 proliferation; at 28.7 µM (top of the series) unless noted. The essentials:
(§1)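 Erythrocytes infected with P. falciparum (0.3% parasitemia, 2.5% hematocrit) incubated with compounds 72 h at 37 C, 5% CO2. Lysis with saponin/Triton buffer containing SYBR Green I, overnight at room temperature in the dark; DNA fluorescence (485/535 nm) normalised to 0.29 uM artemisinin and DMSO.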
A general note: In qHTS, concentration-response curves come from the screen itself.

Experiment [2] can be described thus: qHTS profiling for inhibitors of Plasmodium falciparum (HB3) proliferation (AID 743324; active = well fitted curve in the direction sought with a large enough effect; an effect the other way counts as inactive or inconclusive;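 note: 100% = DMSO vehicle wells and 0% = artemisinin-treated control wells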). Particulars: Plasmodium falciparum HB3 blood-stage proliferation; at 28.7 µM (top of the series) unless noted. The essentials:
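P. falciparum HB3 grown in erythrocytes (0.3% parasitemia, 2.5% hematocrit final) with compound for 72 h at 37 C, 5% CO2. Parasite DNA detected by SYBR Green after saponin/triton lysis overnight; normalized to 0.29 uM artemisinin and DMSO.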

Experiment [3] is described as follows: qHTS profiling of the MIPE4 collection as inhibitors of Plasmodium falciparum (3D7) proliferation (AID 743344).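 Note: scaled between DMSO vehicle wells and 0.29 µM artemisinin as full inhibition.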 Particulars: P. falciparum 3D7 in erythrocytes, SYBR Green DNA fluorescence, 72 h; at 28.5 µM (top of the series) unless noted. Put shortly: as §1
The nature of experiment [4]: qHTS profiling of the MIPE4 collection as inhibitors of Plasmodium falciparum (DD2) proliferation (AID 743345). Particulars: P. falciparum Dd2 in erythrocytes, SYBR Green DNA, 72 h; at 28.5 µM (top of the series) unless noted. Put shortly: as §1
A short description of experiment [5]: qHTS profiling of the MIPE4 collection as inhibitors of Plasmodium falciparum (DD2) proliferation (Rep 2) (AID 743346). The conditions noted are these: P. falciparum Dd2 in erythrocytes, SYBR Green DNA, 72 h; at 28.5 µM (top of the series) unless noted. Put shortly: as §1
A short description of experiment [6]: qHTS profiling of the MIPE4 collection as inhibitors of Plasmodium falciparum (HB3) proliferation (AID 743347).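 Note: plate controls were DMSO vehicle wells for no effect and artemisinin wells for full effect.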 The conditions noted are these: P. falciparum HB3 in erythrocytes, SYBR Green DNA, 72 h; at 28.5 µM (top of the series) unless noted. Put shortly: as §1
Experiment [7] in a line: Cell Proliferation Assay Versus the ED40515 IL2 Dependent ATL cell lines (AID 1053195; calls by dose curve). The conditions noted are these: ED40515 IL2-dependent ATL cells. Put shortly:
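IL2-dependent ED40515 ATL cells grown with IL2, 1000 cells/well in phenol red-free RPMI + 5% FBS, exposed 48 hours at 37C. Viability by CellTiter-Glo luminescence after 15 min at RT; 9.2 uM bortezomib as control.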

A short description of experiment [8]: High-throughput drug toxicity screening in the BPDCN cell line Gen2.2 (AID 1224824).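 Note: cells exposed to compounds for 48 h before reading.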 The conditions noted are these: Gen2.2 BPDCN cells; at 45.8 µM (top of the series) unless noted. Put shortly:
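Gen2.2, 500 cells/well, phenol red-free RPMI/10% FBS/Pen-Strep; 48 h cpd, 37 °C/5% CO2; CTG lum, 15 min RT. Norm: DMSO = 100%, bortezomib 9.2 uM final = 0%.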

Experiment [9] is described as follows: High-throughput drug toxicity screening in the BPDCN cell line Cal-1 (AID 1224825). Particulars: Cal-1 BPDCN cell viability, qHTS; at 45.8 µM (top of the series) unless noted. Put shortly:
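500 Cal-1 cells/well, RPMI + glutamine + 10% FBS (phenol red-free); cpd added by pin tool; 48 h, 37C, 5% CO2; CTG 15 min RT, lumi read. Normalised: DMSO 100%, bortezomib 9.2 uM 0%.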

Experiment [10] can be described thus: qHTS assay for measurement of the activity of small molecule inhibitors on Zika virus induced Caspase-3 activity in human iPSC derived neural progenitor cells (hNPCs) (AID 1224857; active = well fitted curve in the direction sought with a large enough effect; an effect the other way counts as inactive or inconclusive; note: % of control where 0% means no effect; nearly all actives have a fitted effect of over 65% in size). The essentials: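 Quantitative HTS format: human iPSC neural progenitors, 1 h compound pretreatment, ZIKV 2 FFU/cell for 6 h at 37 C. Percent inhibition derived from luminescent caspase-3/7 signal between uninfected and infected controls.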

Experiment [11] can be described thus: qHTS assay for measurement of the activity of small molecule inhibitors on Zika virus induced Caspase-3 activity in human astrocytoma cells (AID 1224859; active = well fitted curve in the direction sought with a large enough effect; an effect the other way counts as inactive or inconclusive;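 note: plate controls were ZIKV-infected untreated cells for no effect and uninfected cells for full effect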). Put shortly:
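Readout is luminescence from Caspase-Glo 3/7 added after a 6 h ZIKV infection (2 FFU/cell) of compound-pretreated (1 h) SNB-19 cells; data expressed as % inhibition versus uninfected and infected wells.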

Experiment [12] in a line: qHTS Screen of the MIPE 4.0 Collection Against Ewings Sarcoma (RDES) (AID 1259252; active = well fitted curve in the direction sought with a large enough effect; an effect the other way counts as inactive or inconclusive; note: nearly all actives have a fitted effect of over 35% in size; note: potency is the fitted concentration of half-maximal effect). The essentials: (§2)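 After a 4 h attachment period in RPMI/5% FBS, cells were pin-dosed with test compounds; DMSO served as negative and 9.2 uM bortezomib (final) as positive control. Luminescent CellTiter-Glo signal at 48 h defined viability.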
Experiment [13] can be described thus: qHTS Screen of the MIPE 4.0 Collection Against Ewings Sarcoma (TC71) (AID 1259253; active = well fitted curve in the direction sought with a large enough effect; an effect the other way counts as inactive or inconclusive; note: potency is the fitted concentration of half-maximal effect; nearly all actives have a fitted effect of over 40% in size). Put shortly: as §2
Experiment [14] can be described thus: qHTS profiling for inhibitors of Plasmodium falciparum (DD2) proliferation (AID 743323). The conditions noted are these: lower = more inhibition; at 28.7 µM (top of the series) unless noted. The essentials: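 1536-well qHTS; infected RBCs 0.3% parasitemia/2.5% Hct final; cpd 72 h 37 C 5% CO2; lysis buffer + SYBR Green I, o/n RT dark; FI 485/535; norm. to 0.29 uM artemisinin and DMSO, plate-stack corrected.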

The nature of experiment [15]: qHTS Screen of the MIPE 4.0 Collection Against Ewings Sarcoma (TC32) (AID 1259256; active = well fitted curve in the direction sought with a large enough effect; an effect the other way counts as inactive or inconclusive;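 note: 100% = DMSO-treated cells and 0% = medium-only wells without cells; nearly all actives have a fitted effect of over 45% in size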). Put shortly: as §2
The nature of experiment [16]: Identifying Small Molecule Inhibitors of Pancreatic Cancer Stem Cells (A2780, Spheroid) (AID 1259357; active = well fitted curve in the direction sought with a large enough effect; an effect the other way counts as inactive or inconclusive;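 note: spheroids pre-formed over 14 days in stem cell medium on hydrogel; potency is the fitted concentration of half-maximal effect; compound exposure lasted 48 h before the ATP luminescence read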). The conditions noted are these: Potency: A2780 spheroid viability. The essentials:
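Pre-formed 14-day tumor spheroids or adherent cells dosed and incubated 48 h, 37C, 5% CO2. Viability assessed by CellTiter-Glo.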

The nature of experiment [17]: qHTS assay to identify small molecule inhibitors of chordoma cells - UCH-1 (AID 1259355; active = well fitted curve in the direction sought with a large enough effect; an effect the other way counts as inactive or inconclusive; note: % is set by controls: 0 for no effect and ±100 for the full control effect; nearly all actives have a fitted effect of over 55% in size). The essentials: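 Seed 800 cells per well; incubate overnight at 37 C, 5% CO2. Add test compounds (15 concentrations), then the auranofin–topoisomerase-agent combination. Incubate 48hr, add CellTiter-Glo, wait 30min, read luminescence.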

Molecules are shown by their SMILES. Inconclusive results are not listed. Calls of active or inactive are those of the source. Unless noted, the rule behind the calls is not given here.

The values below come from PubChem BioAssay (NCATS).

Regarding `COCC(=O)NCC=Cc1ccc2ncnc(Nc3ccc(Oc4ccc(C)nc4)c(C)c3)c2c1`, the remaining parasite growth % (stronger effect = lower value) in [1] was 28.2%. This molecule gave a remaining proliferation (% of control), lower = more inhibition in [2] of 7.14%. Besides, the parasite growth, % of DMSO control in experiment [3] was 15.6%. Also, the parasite growth remaining, % of DMSO control (lower = more inhibition) in experiment [4] stood at 70.2%. In addition, the parasite growth, % of control (lower = inhibition) in [5] was 29.4%. Further, in experiment [6], the growth, % of control was found to be 9.14%. Besides, the Potency in [7] was 4.69 µM (active); in [12], 20.9 µM (active); in experiment [13], 23.5 µM (active). Moreover, the cell viability, % of control (lower = more cytotoxic) in [8] amounted to 222%. For the same molecule, the viability (% of control) in [9] stood at 20.7%. In addition, the Potency entry in [10] and in experiment [11] was “inactive” throughout.
Regarding `Nc1cccc(S(=O)(=O)N2CCCN(S(=O)(=O)c3ccc4c(c3)OCCO4)CC2)c1`, the remaining parasite growth % (stronger effect = lower value) in [1] was found to be 111%. For the same molecule, in experiment [14], the activity, percent of control is 101%. In experiment [2], the remaining proliferation (% of control), lower = more inhibition was 70.3%. In [3], this molecule gave a parasite growth, % of DMSO control of 257%. In addition, in [4], the parasite growth remaining, % of DMSO control (lower = more inhibition) came out at 102%. For the same molecule, in [5], the parasite growth, % of control (lower = inhibition) was found to be 120%. The same molecule yielded a growth, % of control in experiment [6] of 586%. Besides, the Potency in experiment [7] and in [13] was 16.6 µM (active) throughout. Besides, the cell viability, % of control (lower = more cytotoxic) in experiment [8] was 162%. The viability (% of control) in experiment [9] was determined as 104%. For the same molecule, the Potency entry in experiment [10], in [11], in [12] and in [15] was “inactive” throughout.
`O=C(Nc1cccnc1)N1CCC(Cc2cccc(Oc3ccc(C(F)(F)F)cn3)c2)CC1`: in experiment [1], the remaining parasite growth % (stronger effect = lower value) was 8.79%. Further, the activity, percent of control in experiment [14] is 24.9%. In experiment [2], this molecule registered a remaining proliferation (% of control), lower = more inhibition of 4.06%. Moreover, in experiment [3], the parasite growth, % of DMSO control worked out at 14.7%. The parasite growth remaining, % of DMSO control (lower = more inhibition) in [4] came out at 52.2%. Besides, in experiment [5], the parasite growth, % of control (lower = inhibition) is 21%. In [6], this molecule came in with a growth, % of control of 5.3%. In addition, the Potency in [7] is 5.9 µM (active); in [12] it was 18.7 µM (active); in [13], 16.6 µM (active); in [16] it was 18.7 µM (active). Further, the cell viability, % of control (lower = more cytotoxic) in experiment [8] was found to be 147%. In addition, the viability (% of control) in [9] was found to be 52.7%. Besides, the Potency entry in [10] and in [11] was “inactive” throughout.
Turning to `Nc1nc2ccc(OC(F)(F)F)cc2s1`, in experiment [1], the remaining parasite growth % (stronger effect = lower value) was 105%. For the same molecule, the activity, percent of control in experiment [14] was 105%. The same molecule displayed a parasite growth, % of DMSO control in experiment [3] of 7.34%. The parasite growth remaining, % of DMSO control (lower = more inhibition) in [4] amounted to 7.7%. For the same molecule, in [5], the parasite growth, % of control (lower = inhibition) turned out to be 33.2%. Moreover, the growth, % of control in experiment [6] was 7.48%. The Potency in experiment [7] is 23.5 µM (active). The cell viability, % of control (lower = more cytotoxic) in experiment [8] is 93.2%. Further, the viability (% of control) in experiment [9] turned out to be 103%. For the same molecule, the Potency result in experiment [10], in experiment [11] and in experiment [17] was “inactive” each time.
